Experimental data: a collection of fitness landscapes (doi:10.1126/science.1257360)
In all, about 140,000 sequences were measured (“enrichment ratio after two sorts for PhoP signalling”: median about 0, highest 2% from about 11 on). What follows is part of a selection rich in the highest values, with near analogues and random picks from the rest.

B1: PhoQ; a variant is named by its letters at X, in order, P23837 (parent)
chain: MKKLLRLFFPLSLRVRFLLATAAVVLVLSLAYGMVALIGYSVSFDKTTFRLLRGESNLFYTLAKWENNKLHVELPENIDKQSPTMTLIYDENGQLLWAQRDVPWLMKMIQPDWLKSNGFHEIEADVNDTSLLLSGDHSIQQQLQEVREDDDDAEMTHSVAVNVYPATSRMPKLTIVVVDTIPVELKSSYMVWSWFIYVLSANLLLVIPLLWVAAWWSLRPIEALAKEVRELEEHNRELLNPATTRELTSLVRNLNRLLKSERERYDKYRTTLTDLTHSLKTPLXXLQXXLRSLRSEKMSVSDAEPVMLEQISRISQQIGYYLHRASMRGGTLLSRELHPVAPLLDNLTSALNKVYQRKGVNISLDISPEISFVGEQNDFVEVMGNVLDNACKYCLEFVEISARQTDEHLYIVVEDDGPGIPLSKREVIFDRGQRVDTLRPGQGVGLAVAREITEQYEGKIVAGESMLGGARMEVIFGRQHSAPKDE

Variants of: B1
Assay: enrichment ratio after two sorts for PhoP signalling (ratio (wild type AVST 3.29)); higher = more functional
Conditions: with PhoP (E. coli)

| Variant | enrichment ratio |
| --- | --- |
| KCTM | ≤ 0.25 |
| VSWM | 2.15 |
| VCTM | 23 |
| VSTM | 14.3 |
| VFTM | ≤ 0.25 |
| NSTM | ≤ 0.25 |
| EPCV | ≤ 0.25 |
| PQFI | ≤ 0.25 |
| IWAV | ≤ 0.25 |
| PCTF | ≤ 0.25 |
| RWFD | ≤ 0.25 |
| LQLQ | ≤ 0.25 |
| ADLQ | 3.02 |
| ACLR | 8.18 |
| ACLQ | 11.6 |
| AILQ | 13.6 |
| KCLQ | ≤ 0.25 |
| PLLQ | ≤ 0.25 |
| VHLQ | ≤ 0.25 |
| ALLQ | 14.7 |
| ASLQ | 11.8 |
| ASLR | 3.29 |
| ASTA | 9.73 |
| FDLT | ≤ 0.25 |
| DGHY | ≤ 0.25 |

| Variant | enrichment ratio |
| --- | --- |
| FIKM | ≤ 0.25 |
| HWCE | ≤ 0.25 |
| SDKP | ≤ 0.25 |
| YSIR | ≤ 0.25 |
| WSFS | ≤ 0.25 |
| KRRI | ≤ 0.25 |
| SLHA | ≤ 0.25 |
| IGLE | ≤ 0.25 |
| TPMA | ≤ 0.25 |
| KSGA | ≤ 0.25 |
| ELRR | ≤ 0.25 |
| FQKN | ≤ 0.25 |
| CNES | ≤ 0.25 |
| IDKS | ≤ 0.25 |
| TVPS | ≤ 0.25 |
| AQLQ | 5.87 |
| MGLQ | 16 |
| AKLQ | 41.4 |
| TGLQ | 9.97 |
| MFLQ | ≤ 0.25 |
| HKLQ | ≤ 0.25 |
| ATLQ | 11.5 |
| MGLR | ≤ 0.25 |
| AGLQ | 13.5 |
| AYLQ | 0.526 |

| Variant | enrichment ratio |
| --- | --- |
| GGLQ | 3.13 |
| TKLQ | 6.41 |
| NIMF | ≤ 0.25 |
| YKKL | ≤ 0.25 |
| ESDI | ≤ 0.25 |
| PSMS | ≤ 0.25 |
| WGKP | ≤ 0.25 |
| QAMN | ≤ 0.25 |
| KCTY | ≤ 0.25 |
| TCTY | 14.7 |
| LSTY | ≤ 0.25 |
| VCTY | ≤ 0.25 |
| SCTY | 15.6 |
| HVTY | ≤ 0.25 |
| DNQA | ≤ 0.25 |
| WMWR | ≤ 0.25 |
| GEYP | ≤ 0.25 |
| DMMD | ≤ 0.25 |
| ACMG | 14.3 |
| ACGF | 6.85 |
| ACMW | ≤ 0.25 |
| ACGA | ≤ 0.25 |
| ACMR | 1.61 |
| ACVA | 3.46 |
| ACVG | 4.01 |

| Variant | enrichment ratio |
| --- | --- |
| ACMT | 10.1 |
| ACMF | 14.4 |
| ACMK | 17.8 |
| ACWF | ≤ 0.25 |
| ACMA | 34.1 |
| PYWL | ≤ 0.25 |
| DKNN | ≤ 0.25 |
| FTRE | ≤ 0.25 |
| QRLI | ≤ 0.25 |
| FFKH | ≤ 0.25 |
| NCDG | ≤ 0.25 |
| QIFY | ≤ 0.25 |
| VWPM | ≤ 0.25 |
| ACWQ | ≤ 0.25 |
| ACMI | 21 |
| ACVC | 1.02 |
| ACGG | 4.87 |
| ACMQ | 31.7 |
| ACMV | 7.12 |
| ACIG | 12.3 |
| ACMS | 8.75 |
| WGDV | ≤ 0.25 |
| VHHQ | ≤ 0.25 |
| TTPE | ≤ 0.25 |
| MDFT | ≤ 0.25 |

| Variant | enrichment ratio |
| --- | --- |
| RPHC | ≤ 0.25 |
| NELR | ≤ 0.25 |
| MQVH | 2.29 |
| TPTT | ≤ 0.25 |
| SNCE | ≤ 0.25 |
| SLQI | 5.02 |
| SPAY | ≤ 0.25 |
| SNAY | 14.8 |
| DNQI | 22.9 |
| SNQI | 12.5 |
| DMQI | ≤ 0.25 |
| SQQI | 2.33 |
| SQCE | 24.1 |
| NQCE | ≤ 0.25 |
| DNQN | ≤ 0.25 |
| SNYI | 0.257 |
| REHF | ≤ 0.25 |
| APRY | ≤ 0.25 |
| WCFP | ≤ 0.25 |
| VRKW | ≤ 0.25 |
| HDVL | ≤ 0.25 |
| SLKT | ≤ 0.25 |
| PVHR | ≤ 0.25 |
| GYTV | ≤ 0.25 |
| YWVH | ≤ 0.25 |

| Variant | enrichment ratio |
| --- | --- |
| HHYP | ≤ 0.25 |
| SNHF | ≤ 0.25 |
| SQCA | 8.55 |
| SNSA | 13.1 |
| SNCI | 21.8 |
| SRSA | ≤ 0.25 |
| SNCA | 16.8 |
| SQCK | 9.83 |
| SQSA | 3.01 |
| SQTH | 3.03 |
| SNDH | ≤ 0.25 |
| SNHI | ≤ 0.25 |
| SQCI | 15.6 |
| DNPA | ≤ 0.25 |
| ILGQ | ≤ 0.25 |
| SFVQ | ≤ 0.25 |
| YVYP | ≤ 0.25 |
| FFCP | ≤ 0.25 |
| LDYA | ≤ 0.25 |
| SQTM | 6.18 |
| SSGD | ≤ 0.25 |
| SSPM | 0.954 |
| KYCV | ≤ 0.25 |
| SICV | 16.6 |
| SSWM | 6.76 |

| Variant | enrichment ratio |
| --- | --- |
| SICE | 1.33 |
| SSTM | 21.4 |
| SITW | 4 |
| SICI | 21 |
| SILH | 3.1 |
| SSGM | 13.4 |
| DMMP | ≤ 0.25 |
| NRRM | ≤ 0.25 |
| YLRW | ≤ 0.25 |
| TKFH | ≤ 0.25 |
| LSNL | ≤ 0.25 |
| EACR | ≤ 0.25 |
| HEFW | ≤ 0.25 |
| LKYV | ≤ 0.25 |
| SICS | 16.9 |
| KYCS | ≤ 0.25 |
| SIMD | 4.7 |
| SLTM | 12.5 |
| SIAM | 20.8 |
| SICA | 8.12 |
| WLTM | ≤ 0.25 |
| KYAM | ≤ 0.25 |
| TSVM | 3.12 |
| SSVM | 17.6 |
| KSVM | ≤ 0.25 |

| Variant | enrichment ratio |
| --- | --- |
| PLTM | ≤ 0.25 |
| DEHQ | ≤ 0.25 |
| SHVQ | ≤ 0.25 |
| KNSF | ≤ 0.25 |
| EDWM | ≤ 0.25 |
| PVLM | ≤ 0.25 |
| TLTM | 19 |
| LLTM | ≤ 0.25 |
| SICG | 22 |
| SIWM | ≤ 0.25 |
| FIGM | ≤ 0.25 |
| KYCG | ≤ 0.25 |
| WICG | ≤ 0.25 |
| SIGM | 9.86 |
| FICM | 12.9 |
| SICK | 14.6 |
| FICK | ≤ 0.25 |
| VLTM | ≤ 0.25 |
| NHYV | ≤ 0.25 |
| EHWN | ≤ 0.25 |
